The results in this text go back to PubChem BioAssay (NCATS).

Experiment [1] concerns the target Aldehyde dehydrogenase, mitochondrial (Homo sapiens) (UniProt P05091). Nature of the experiment: qHTS for Inhibitors of the Aldehyde Dehydrogenase Family (ALDH2) Primary screen (AID 2061308; note: nearly all actives have a fitted effect of over 55% in size). (In general: Quantitative high-throughput screening tests each substance at several concentrations.)
The target in experiment [2] is Retinaldehyde dehydrogenase 3 (Homo sapiens) (UniProt P47895). Nature of the experiment: qHTS for Inhibitors of the Aldehyde Dehydrogenase Family (ALDH1A3) Primary screen (AID 2061315).

Molecules are shown by their SMILES. Inconclusive results are not listed. A call without a number means that no potency is given here. Activity calls are given as the source filed them. Calls come from the whole dose curve; as a rule, active = well fitted curve in the direction sought with a large enough effect; inconclusive = small, poorly fitted or top-dose-only effect, or another doubt; inactive = no such curve, though single readings can be large; an effect the other way counts as inactive or inconclusive.

As for `C/C=C/c1ccc(O[C@@H]2O[C@H](CO)[C@@H](O)[C@H](O)[C@H]2O)c(OC)c1`, the Potency entry in experiment [1] and in experiment [2] was “inactive” in each case.
For the compound `O=C1CCCC2=C1C(c1[nH]ncc1Cl)NC(=NCCc1cccnc1)N2` (stereo not drawn), the Potency entry in experiment [1] and in experiment [2] was “inactive” each time.
In the case of `Cn1ccc2cc(-c3ccc4ncnc(NCc5cccc(F)c5)c4c3)ccc21`, the Potency result in experiment [1] and in experiment [2] was “inactive” throughout.
With `CCOc1ccc(CCNC(=O)c2cc3sccc3n2Cc2ccncc2)cc1OCC`, the Potency entry in experiment [1] and in experiment [2] was “inactive” throughout.
For `COc1ccc(-c2nc3ccccc3c(=O)n2Cc2ccco2)cc1COc1c(C)cccc1C`, the Potency result in experiment [1] and in experiment [2] was “inactive” in each case.
In the case of `C=CCNc1oc(C2CCCC2)nc1C#N`, the Potency entry in experiment [1] and in experiment [2] was “inactive” in each case.
For the compound `O=C(NCc1nnc(-c2cc3ccccc3[nH]2)s1)c1ccccc1`, the Potency result in experiment [1] and in experiment [2] was “inactive” throughout.
Turning to `CNc1oc(-c2cccc3cnccc23)nc1C#N`, the Potency result in experiment [1] and in experiment [2] was “inactive” throughout.
Take `CC(=O)Nc1cccc(S(=O)(=O)N2CCN(S(=O)(=O)c3ccc4c(c3)OCCO4)CC2)c1`: the Potency entry in experiment [1] and in experiment [2] was “inactive” in each case.
Take `O=C(Nc1nnc(-c2ccco2)o1)c1ccc(Cl)c(Cl)c1`: the Potency entry in experiment [1] and in experiment [2] was “inactive” each time.
Take `CC1(C)CCc2cc(S(=O)(=O)N3CCN(S(=O)(=O)c4c(F)cccc4F)CC3)ccc2O1`: the Potency entry in experiment [1] and in experiment [2] was “inactive” throughout.
For the compound `COc1ccc(C2Nc3ccccc3C(=O)N2Cc2cccc(Cl)c2)cc1COc1ccc(NC(C)=O)cc1` (stereo not drawn), the Potency entry in experiment [1] and in experiment [2] was “inactive” throughout.
As to `O=S(=O)(c1ccc2c(c1)OCCO2)C1CCC(O)CC1` (stereo not drawn), the Potency result in experiment [1] and in experiment [2] was “inactive” in each case.
As to `O=c1c2ccccc2nc2sc(Nc3cccc(-c4ccncc4)c3)nn12`, the Potency result in experiment [1] and in experiment [2] was “inactive” throughout.
`CCCn1c(-c2ccc(F)cc2)nc2c(NCC3CCN(C)CC3)nc(C)nc21`: the Potency entry in experiment [1] and in experiment [2] was “inactive” in each case.
Consider `Cc1ccc(NS(=O)(=O)c2ccc3c(c2)NC(=O)CO3)cc1C`, for which the Potency result in experiment [1] and in experiment [2] was “inactive” in each case.
As to `O=C(O)c1sc2c(c1-c1nc3ccccc3s1)CCNC2`, the Potency entry in experiment [1] and in experiment [2] was “inactive” each time.
On to `CN(Cc1ccco1)c1ncnc2ccc(-c3ccc4c(c3)OCO4)cc12`, for which the Potency result in experiment [1] and in experiment [2] was “inactive” throughout.
On to `Cc1ccc(-c2cc(C(=O)Nc3ccc(-n4cncn4)cc3)c3ccccc3n2)cc1C`, for which the Potency entry in experiment [1] and in experiment [2] was “inactive” each time.
